Results filed as inconclusive are left out. The source made the active and inactive calls. Unless noted, calls come from the whole dose curve; as a rule, active = well fitted curve in the direction sought with a large enough effect in the repeat runs; inconclusive = weak or mixed curves; inactive = no such curve, though single readings can be large; an effect the other way counts as inactive or inconclusive.
How the values were obtained:
[1] = qHTS assay for small molecule agonists of the p53 signaling pathway (AID 651631; calls by dose curve; note: nearly all actives have a fitted effect of over 15% in size)
Outline: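 We treat p53RE-bla HCT-116 cells with compounds for 16 h at 37 °C, add LiveBLAzer B/G FRET substrate for 2 h at room temperature, and measure fluorescence intensity.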

[2] = qHTS assay for small molecules that induce genotoxicity in human embryonic kidney cells expressing luciferase-tagged ATAD5 (AID 651632); note: nearly all actives have a fitted effect of over 15% in size
Outline: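 DMSO vehicle served as the control. HEK293T reporter cells, 16 hr at 37C, then 30 min Amplite at room temperature; ATAD5 induction is measured as luciferase activity.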

[3] = qHTS assay for small molecule agonists of the p53 signaling pathway - cell viability (AID 651633; calls by dose curve;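 note: p53RE-bla HCT reporter cells with a stable beta-lactamase p53 reporter; series mostly up to about 83 µM; nearly all actives have a fitted effect of over 30% in size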)
Outline: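 p53RE-bla cells, seeded at 4,000 per well and rested 5 h at 37 C/5% CO2, received compounds in DMSO for 16 h at 37 C. CellTiter-Glo was then added, and luminescence was read after 30 min at room temperature to gauge cytotoxicity.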

[4] = qHTS assay for small molecules that induce genotoxicity in human embryonic kidney cells expressing luciferase-tagged ATAD5 - cell viability (AID 651634; calls by dose curve; note: nearly all actives have a fitted effect of over 25% in size)
Outline: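 Here HEK293T cells with the ATAD5 luciferase reporter are incubated with test compounds for 15.5 hr, and cytotoxicity is then gauged by measuring protease activity in live cells using fluorescence.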

[5] = qHTS assay for small molecule disruptors of the mitochondrial membrane potential - cell viability (AID 720634; calls by dose curve;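 note: human HepG2 liver cancer cells; series mostly up to about 83 µM; nearly all actives have a fitted effect of over 20% in size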)
Outline: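 Viability of HepG2 cells is scored from ATP content by luminescence; cells are exposed to compound for 1 hr at 37 C and 5% CO2, then dosed with m-MPI dye before the CellTiter-Glo reagent.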

[6] = qHTS assay for small molecule disruptors of the mitochondrial membrane potential (AID 720635)
Outline: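 HepG2 cells (2,000/well) attached overnight at 37C, then took compound for 1 hr at 37C, 5% CO2. Mito-MPS dye was added for 30 min; fluorescence was read at 490/535 nm (monomers) and 540/590 nm (aggregates).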

[7] = qHTS assay to test for compound auto fluorescence at 590 nm (red) in HepG2 cells (AID 720674)
Outline: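 Compound auto-fluorescence is scored relative to Rose Bengal sodium, measured at 540/590 nm in live HepG2 cultures after 1 hr compound contact (37 C, 5% CO2).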

[8] = qHTS assay to test for compound auto fluorescence at 535 nm (green) in HepG2 cells (AID 720675)
[9] = qHTS assay to test for compound auto fluorescence at 460 nm (blue) in HEK293 cells (AID 720678)
Outline: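 Cells were seeded and left to adhere for 4-5 hr at 37C. Compounds were then pin-transferred. After an overnight incubation at 37C under 5% CO2, intrinsic fluorescence at 405/460 nm was measured and referenced to triamterene.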

[10] = qHTS assay to test for compound auto fluorescence at 590 nm (red) in HEK293 cells (AID 720679)
Outline: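 Each well held 2,000 HEK293 cells in medium containing 10% dialyzed FBS. Following 4-5 hr attachment at 37C, 23 nL test compound or DMSO was added; plates sat overnight, and red fluorescence (540/590nm) was recorded.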

[11] = qHTS assay to test for compound auto fluorescence at 535 nm (green) in HEK293 cells (AID 720680)
[12] = qHTS assay to test for compound auto fluorescence at 460 nm (blue) in HEK293 cell free culture (AID 720681)
Outline: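 Test compounds were pinned into cell-free culture medium (DMEM with 10% FBS) and fluorescence was read directly at Ex/Em 405/460 nm. Signals were expressed as fluorescence equivalents of triamterene, with DMSO vehicle as control.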

[13] = qHTS assay to test for compound auto fluorescence at 535 nm (green) in HEK293 cell free culture (AID 720682)
Outline: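 Green-channel intensity (Ex/Em 485/535 nm) was recorded from compound-treated wells containing only DMEM with 10% FBS. Fluorescein provided the equivalency standard.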

[14] = qHTS assay to test for compound auto fluorescence at 590 nm (red) in HEK293 cell free culture (AID 720683)
Outline: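 Tox21 10K library compounds were pinned into cell-free DMEM with 10% FBS and fluorescence was read at excitation 540 nm. Activity is expressed as Rose Bengal sodium equivalency.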

[15] = qHTS assay to test for compound auto fluorescence at 590 nm (red) in HepG2 cell free culture (AID 720684)
Outline: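 Readout: intrinsic compound fluorescence at 590 nm emission after 540 nm excitation, scaled to Rose Bengal sodium. Matrix was cell-free MEM with 10% FBS; DMSO vehicle wells served as control.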

[16] = qHTS assay to test for compound auto fluorescence at 460 nm (blue) in HepG2 cell free culture (AID 720685)
Outline: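 Cell-free plates of MEM plus 10% FBS received 23 nL compound or DMSO vehicle; blue-channel (405/460 nm) intensity scored against triamterene as reference fluorophore.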

[17] = qHTS assay to test for compound auto fluorescence at 535 nm (green) in HepG2 cell free culture (AID 720686)
[18] = qHTS assay to test for compound auto fluorescence at 460 nm (blue) in HepG2 cells (AID 720687)
Outline: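 Cells (2,000/well in MEM with 10% FBS) attached overnight at 37 C, then were exposed to compound or DMSO for 1 hr at 37 C, 5% CO2. Fluorescence read at Ex/Em 405/460 nm, expressed as triamterene-equivalent signal.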

[19] = molecular target: Glucocorticoid receptor (Homo sapiens) (UniProt P04150); assay: qHTS assay to identify small molecule agonists of the glucocorticoid receptor (GR) signaling pathway (AID 720691; active = well fitted activation curve with a large enough effect in the signal ratio in the repeat runs, not every such curve was filed as active; the % refers to the signal ratio)
Glucocorticoid receptor (Homo sapiens), sequence (P04150 whole entry, looked up): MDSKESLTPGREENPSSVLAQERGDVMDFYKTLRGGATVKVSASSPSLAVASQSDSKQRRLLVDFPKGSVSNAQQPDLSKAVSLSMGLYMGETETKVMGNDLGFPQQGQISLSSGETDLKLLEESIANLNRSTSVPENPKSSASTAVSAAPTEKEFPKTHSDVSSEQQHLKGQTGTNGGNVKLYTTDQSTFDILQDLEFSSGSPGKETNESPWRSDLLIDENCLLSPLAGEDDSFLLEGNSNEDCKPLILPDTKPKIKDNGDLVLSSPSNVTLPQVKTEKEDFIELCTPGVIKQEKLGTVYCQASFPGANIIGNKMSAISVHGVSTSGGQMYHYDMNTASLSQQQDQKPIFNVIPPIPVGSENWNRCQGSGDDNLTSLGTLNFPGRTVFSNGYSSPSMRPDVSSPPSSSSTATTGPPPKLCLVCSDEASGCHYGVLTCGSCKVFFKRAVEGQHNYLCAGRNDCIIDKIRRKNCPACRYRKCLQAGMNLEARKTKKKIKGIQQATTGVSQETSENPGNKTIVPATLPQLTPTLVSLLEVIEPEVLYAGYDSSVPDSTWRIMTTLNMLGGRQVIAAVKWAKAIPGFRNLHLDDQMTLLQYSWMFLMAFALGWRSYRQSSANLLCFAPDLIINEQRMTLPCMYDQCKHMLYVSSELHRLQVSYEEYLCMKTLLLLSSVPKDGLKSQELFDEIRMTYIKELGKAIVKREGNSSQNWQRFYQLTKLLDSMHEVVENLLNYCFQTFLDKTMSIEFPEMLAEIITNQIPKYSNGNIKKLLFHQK
Outline: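 Compounds in DMSO, alongside positive controls, were added to GR-bla HeLa reporter cells and incubated 18 h at 37 C; GRE-driven beta-lactamase was detected by fluorescence after 2 h with FRET substrate at room temperature.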

[20] = molecular target: Glucocorticoid receptor (Homo sapiens) (UniProt P04150); assay: qHTS assay to identify small molecule antagonists of the glucocorticoid receptor (GR) signaling pathway (AID 720692; active = well fitted inhibition curve with a large enough effect in the signal ratio in the repeat runs, not every such curve was filed as active; the % refers to the signal ratio)
Outline: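 In a 1536-well cell format, compounds were added 4 h after seeding GR-bla HeLa cells, together with dexamethasone at 5 nM final; reporter activity was measured by FRET-substrate fluorescence following 18 h at 37 C.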

Measured: Potency

CN(C)CCCSc1ccccc1NC(=O)/C=C/c1ccccc1
inactive: all assays above

CC(C)NCC(O)c1ccc(NS(C)(=O)=O)cc1 (stereo unspecified)
inactive: all assays above

COC(=O)[C@@H](N)Cc1ccc(O)c(O)c1
not listed: [19] | [20]
inactive: all other assays above

CC(=O)Nc1c(I)cc(I)c(C(=O)O)c1I
inactive: all assays above

CCCCOCCOCCOCCCC
inactive: all assays above

NS(=O)(=O)c1ccc(C(=O)O)cc1
inactive: all assays above

O=S(O)CO
not listed: [19] | [20]
inactive: all other assays above

From PubChem BioAssay (Tox21)
